Screens deposited in PubChem by National Center for Advancing Translational Sciences (NCATS).
Rows were chosen to be rich in hits. Some 19% of all compounds tested hit in one or more screens of this group.
IL-1B inflam inh = inhibitors of inflammasome signaling (IL-1 beta secretion); THP-1 LPS/ATP IL-1B secretion, AlphaLISA, 16 h; stronger effect = lower value; activity change, % at 57.5 µM; actives 4.7% (n = 360,000); in the data active = activity change below about -50%; inconclusive = mostly about -30% to -49%
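THP-1 cells pretreated 1 hr with compounds (up to 57.5 uM final), then stimulated with LPS (250 ng/mL final) plus ATP (1.25 mM final); secreted IL-1B measured by AlphaLISA after 16 hr, decreased signal indicating inhibition.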
TDP1 cell noCPT = qHTS for Inhibitors of human tyrosyl-DNA phosphodiesterase 1 (TDP1): qHTS in cells in absence of CPT; DT40 Tdp1-/- hTDP1 cells, no CPT, ATP luminescence, 48 h; Potency, µM (titrated, usually from 46.2 µM), actives largely listed as inhibitors; actives 15% (n = 420,000); also: nearly all actives have a fitted effect of over 55% in size
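No-CPT arm: Tdp1-/-;hTDP1 DT40 cells (400/well) plus compounds, incubated ≥48 hr at 37 °C. Readout CellTiter-Glo luminescence.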
HT1080 IDH1KD tx = toxicity to HT-1080 IDH1 knockdown cells (counter line). actives 2% (n = 360,000). HT-1080 IDH1 knockdown viability, ATP luminescence, 48 h. Potency, µM (highest dose often 46.1 µM), hits mostly cytotoxic
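IDH1KD HT-1080 cells, 750/well, RPMI + 5% FBS; compound pinned after 2 h settling; 48 h, 37 °C; CellTiter-Glo luminescence; % activity normalised to DMSO and no-cell wells; curves fitted, classed by r2 and efficacy.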
HT1080NT lethal = kills 2HG-producing HT-1080-NT fibrosarcoma cells. HT-1080-NT fibrosarcoma viability, CellTiter-Glo ATP luminescence, 48 h. Potency, µM (series often up to 46.1 µM), usual class: cytotoxic. actives 1.6% (n = 360,000). AID 686970;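 also: NT is the 2HG producing partner of a matched IDH1 knockdown line; nearly all actives have a fitted effect of over 55% in size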
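Viability of the 2HG-overproducing fibrosarcoma line after 48 hours of compound exposure at 37 degrees C was determined by luminescence with CellTiter-Glo, and concentration-effect curves were then fitted and categorized.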
TDP1 cell CPT = growth inhibition of DT40 Tdp1-/-;hTDP1 cells with camptothecin (screen for TDP1 inhibitors); actives 12% (n = 420,000); AID 686979; Potency, µM (doses to about 46.2 µM), most hits filed as inhibitors; chicken DT40 Tdp1-/-;hTDP1 cells + 20 nM CPT, ATP luminescence, 48 h; also: nearly all actives have a fitted effect of over 55% in size
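Chicken DT40 Tdp1-/- cells complemented with human TDP1, 400 cells/well, exposed to compounds plus 20 nM camptothecin for at least 48 h at 37 C; viability read as ATP content by CellTiter-Glo luminescence.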
A number is an active result; 0 = inactive; ? = inconclusive; - = not tested or not shown; [ ] = dose if it differs, or a comment. Unless noted, calls follow the shape of the dose curve; as a rule, active = well fitted curve in the direction sought with a large enough effect; inconclusive = small, poorly fitted or top-dose-only effect, or another doubt; inactive = no such curve, though single readings can be large; an effect the other way counts as inactive or inconclusive.

SMILES | IL-1B inflam inh | TDP1 cell noCPT | HT1080 IDH1KD tx | HT1080NT lethal | TDP1 cell CPT
O=C(N/N=C/c1ccc(O)cc1O)c1ccncc1 | 0 | 4.6µM | 7.3µM | ? | 8.2µM
Cc1ccc(C)c(N2CCN(C3C(=O)Nc4ccccc4-n4nnnc43)CC2)c1 (centres undefined) | 0 | 16.4µM | 16.4µM | ? | 20.6µM
COCc1c(C(=O)NCCOc2ccc(Cl)cc2)oc2ccccc12 | 0 | 23.1µM | 0 | 0 | 25.9µM
Clc1ccc(CCNC(c2nnc(-c3ccccc3)o2)c2ccccc2Cl)cc1 (centres undefined) | - | 23µM | - | - | 18µM
CC(=O)Nc1ccc(NC(=O)COC(=O)c2c(-c3ccccc3)noc2C)cc1 | 0 | ? | 0 | 0[9.24 µM] | ?
CC(C)CN(CC(C)C)C(=S)Nc1ccc(Cl)cc1 | 0 | ? | ? | 0 | 0
Cn1c(N2CCN(C(=O)NCc3ccccc3)CC2)nc2ccccc21 | 0 | 0 | 0 | 0 | ?
COc1cc(C)c(N(C(C)=O)c2ccccc2)c(C)c1 | 0 | 0 | 0[9.24 µM] | 0 | 0
CCOc1ccc(Nc2nc(N)nc(CSC(=S)N3CCOCC3)n2)cc1 | ? | 21µM | 0 | 0 | ?
CCOC(=O)Cc1cnc(NC(=O)CSc2nc(C)c(CC)c(=O)[nH]2)s1 | 0 | 0 | 0 | 0 | 0
O=[N+]([O-])c1ccc(Cl)cc1N1CCCC1 | 0 | 0 | 0 | 0 | 0
CN(Cc1cn(-c2ccccc2)nc1-c1ccc2c(c1)OCO2)Cc1nccn1C | ? | 23µM | 0 | 0 | 26µM
C/C(=N/NC(=O)CNC(=O)c1ccccn1)c1ccccc1 | 0 | 0 | 0 | 0 | 0
N#CCCN(C(=O)COC(=O)c1cc2ccccc2oc1=O)c1ccccc1 | 0 | 0 | 0 | 0 | 0
Cc1ccc(C(=O)Nc2nnc(-c3ccc(C(C)(C)C)cc3)s2)cc1 | 0 | ? | 0 | 0 | ?
C=C1CCC[C@]2(C)C[C@H]3OC(=O)C(CN(C)CC(OC)OC)[C@H]3CC12 (some centres undefined) | -91.6 | ? | ? | 0 | ?
Cc1ccc(NS(=O)(=O)c2ccc(NC(=O)c3ccccc3C(=O)O)cc2)cc1C | 0 | 0 | 0 | 0 | 0
Oc1ccc(-c2[nH]ncc2-c2cccc3cccnc23)c(O)c1 | 0 | ? | ? | ? | 23µM
C=CCOc1c(Br)cc(CNc2ccc(NC(=O)C(C)C)c(OC)c2)cc1OC | 0 | 18µM | ? | ? | ?
C=CC[C@H](CC(=O)N(CCO)Cc1ccccc1)C(=O)NCCOC(=O)[C@@H](CC=C)Cc1ccc(F)cc1 | 0 | ? | 0 | 0 | ?
CC(=O)Nc1ccccc1-c1nc2ccccc2n(C(C)C(=O)Nc2ccccc2C(F)(F)F)c1=O (centres undefined) | - | ? | - | - | 0
COc1ccc(-c2csc3ncn(-c4cccc(C)c4)c(=O)c23)cc1OC | ? | ? | 0 | 0 | ?
COc1ccccc1-c1cc(C(=O)NCCc2ccccc2)no1 | 0 | 15µM | ? | 0 | 13µM
Cc1ccc(NC(=O)c2ccc3c(SCC(=O)O)c4c(nc3c2)CCCC4)c(Br)c1 | 0 | 0 | 0 | 0 | 0
O=C1OC[C@H]2CCCN2C(=O)[C@@H](CC(=O)N(CCO)Cc2ccccc2)C/C=C\CC[C@H]1Cc1ccc(F)cc1 | ? | 20.6µM | 0 | 0 | 16.4µM
O=C(N/N=C/c1cc([N+](=O)[O-])ccc1O)c1ccc(COc2ccc3c(c2)CCC3)o1 | 0 | 3.3µM | ? | ? | 2.6µM
CN(C(=O)CSc1nncn2c1cc1occc12)c1ccccc1 | - | 25.9µM | - | - | ?
O=CNc1ccccc1 | 0 | 0 | 0 | 0 | 0
O=C(/C=C/c1cccnc1)/C=C/c1cccnc1 | -92.9 | 0.581µM | 3.26µM | 4.11µM | 1.03µM
CCOC(=O)C(=CNc1ccc2c(c1)nnn2-c1ccc(Cl)cc1)C(=O)OCC | 0 | 0 | 0 | 0 | 0
